Values without a mark were called inactive. Entries that show only a call come without a potency. Active and inactive are the calls of the source. Calls come from the whole dose curve; as a rule, active = well fitted inhibition curve with a large enough effect; inconclusive = small, poorly fitted or top-dose-only effect; inactive = flat fitted curve, though single readings scatter. Where a SMILES comes first, the peptide text is derived from it. [ ]: non-standard residue; d: D form. PhLac = O=C(O)[CH](O)Cc1ccccc1; NMeV = CN[CH](C(=O)O)C(C)C
molecular target: Luciferin 4-monooxygenase (Photinus pyralis) (UniProt P08659); test: Primary firefly luciferase (FLuc) qHTS assay for identification of artifact compounds. (AID 1845220); settings: purified firefly luciferase, luminescence, 5 min; series mostly up to 54.1 µM; note: nearly all actives have a fitted effect of over 60% in size
Summary of the method: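 qHTS, 15 min compound preincubation with substrate (10 uM luciferin, 10 uM ATP) at RT, then 10 nM FLuc; 5 min; luminescence; % inhibition vs no-enzyme/DMSO controls, 4-parameter Hill fit.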

Structure (SMILES)	activity change, negative = inhibition	Potency
CC[C@H](/C=C/[C@@H](C)[C@H]1CC[C@H]2[C@@H]3CC=C4C[C@@H](O)CC[C@]4(C)[C@H]3CC[C@]12C)C(C)C	2.1% [at 6.45 µM]	
c1ccc(Cc2ncc3c(n2)CCNCC3)cc1		inactive
C[C@@H]1O[C@@H](O[C@H]2[C@H](O[C@H]3CO[C@@H](O[C@H]4CC[C@@]5(C)C(CC[C@]6(C)C5CC[C@]57OC[C@@]8(CC[C@](C)(CO)CC85)[C@H](O)C[C@]76C)C4(C)C)[C@H](O[C@@H]4O[C@H](CO)[C@@H](O)[C@H](O)[C@H]4O)[C@H]3O)O[C@H](CO)[C@@H](O)[C@@H]2O)[C@H](O)[C@H](O)[C@H]1O (some centres undefined)	0.85% [at 11.6 µM]	
COC(=O)C1=CO[C@@H](O[C@@H]2O[C@H](CO[C@@H]3O[C@H](COC(=O)/C=C/c4ccc(O)cc4)[C@@H](O)[C@H](O)[C@H]3O)[C@@H](O)[C@H](O)[C@H]2O)[C@@H]2C(CO)=CC[C@H]12		inactive
CC1(C)CC[C@]2(C(=O)O)CC[C@]3(C)C(=CCC4[C@@]5(C)C[C@H](O)[C@H](O[C@@H]6OC[C@H](O)[C@H](O)[C@H]6O)[C@@](C)(CO)C5CC[C@]43C)[C@@H]2C1 (some centres undefined)		inactive
CC(C)C(C(=O)N1CCCC1C(=O)O)N(C)C(=O)C(O)Cc1ccccc1 (centres undefined) (H-[PhLac]-[NMeV]-Pro-OH; configuration not given here)		inactive
C[C@@H]1CC[C@]2(C(=O)O[C@@H]3O[C@H](CO)[C@@H](O)[C@H](O)[C@H]3O)CC[C@]3(C)C(=CCC4[C@@]5(C)C[C@@H](O)[C@H](O)C(C)(C)C5CC[C@]43C)C2[C@]1(C)O (some centres undefined)		inactive
C=CC1(C)C=C2C(O)CC3C(C)(C(=O)O)CCCC3(C)C2CC1 (centres undefined)		inactive
CC(=O)[C@@H]1CC[C@]2(C(=O)O)CC[C@]3(C)C(CCC4[C@@]5(C)CC[C@H](O)C(C)(C)C5CC[C@]43C)C12 (some centres undefined)		inactive
CC1(C)CC(=O)N(CCCCN2CCN(c3ncccn3)CC2)C(=O)C1		inactive
O=C(CCO[C@@H]1O[C@H](CO)[C@@H](O)[C@H](O)[C@H]1O)c1ccc(O)cc1		inactive
COC(=O)C1(Cc2ccc(O)cc2)OC(=O)C(OC)=C1c1ccc(O)cc1 (centres undefined)		inactive
COc1cc([C@H]2OC[C@]3(OC(C)=O)[C@@H](c4ccc(O[C@@H]5O[C@H](CO)[C@@H](O)[C@H](O)[C@H]5O)c(OC)c4)OC[C@H]23)ccc1O		inactive
CC(=O)O[C@@H]1[C@@H](OC(=O)/C=C/c2ccccc2)[C@H](C)O[C@@H](O[C@H]2[C@@H]3C=CO[C@@H](O[C@@H]4O[C@H](CO)[C@@H](O)[C@H](O)[C@H]4O)[C@@H]3[C@@]3(CO)O[C@@H]23)[C@@H]1OC(C)=O		inactive
CC1CCC2(C(=O)OC3OC(CO)C(O)C(O)C3O)CCC3(C(=O)O)C(=CCC4C5(C)CCC(OC6OC(C)C(O)C(O)C6O)C(C)(C)C5CCC43C)C2C1C (centres undefined)		inactive
O=C1N(CC2CCCCN2)CCN1c1ccccc1 (centres undefined)		inactive
Cc1coc2c1CC1OC1(C)CCC1OC1(C)C2 (centres undefined)		inactive
CC(CO[C@@H]1O[C@H](COC(=O)/C=C/c2ccc(O)c(O)c2)[C@@H](O)[C@H](O)[C@H]1O)C1(O)COC(=O)C1 (some centres undefined)		inactive
OCC1OC(Oc2cc(O)c3c(c2)OC(c2ccc(O)cc2)C(O)C3)C(O)C1O (centres undefined)		inactive
CCNC(=O)[C@H]1O[C@H](n2cnc3c(NCC(c4ccccc4)c4ccccc4)nc(C(=O)NCCNC(=O)NC4CCN(c5ccccn5)CC4)nc32)[C@H](O)[C@@H]1O		inactive
CC1CCCC2OC2C(=O)c2c(O)cc(O)cc2CC(=O)O1 (centres undefined)		inactive
CN1C(=O)N[C@@H](Cc2c[nH]c3c(Cl)cccc23)C1=O		inactive
CCC(=O)O[C@]1(C(=O)CCl)[C@@H](C)C[C@H]2[C@@H]3C[C@H](F)C4=CC(=O)C=C[C@]4(C)[C@@]3(F)[C@@H](O)C[C@@]21C		inactive
C[C@@H]1O[C@@H](O[C@H]2[C@H](OC(=O)[C@]34CCC(C)(C)C[C@H]3C3=CCC5[C@@]6(C)CC[C@H](O[C@@H]7O[C@H](CO[C@@H]8OC[C@H](O)[C@H](O)[C@H]8O)[C@@H](O)[C@H](O)[C@H]7O)C(C)(C)C6CC[C@@]5(C)[C@]3(C)C[C@H]4O)OC[C@@H](O)[C@@H]2O)[C@H](O)[C@H](O)[C@H]1O[C@@H]1OC[C@H](O)[C@H](O[C@@H]2OC[C@@H](O)[C@H](O)[C@H]2O)[C@H]1O (some centres undefined)	1.47% [at 11.6 µM]	

— PubChem BioAssay (NCATS)
